Assay results: PubChem BioAssay (NCATS)
Records with an inconclusive call do not appear. Activity calls are given as the source filed them. Calls follow the shape of the dose curve; as a rule, active = well fitted inhibition curve with a large enough effect; inconclusive = small, poorly fitted or top-dose-only effect; inactive = flat fitted curve, though single readings scatter.

Experiments:
Assay in all cases: qHTS profiling for inhibitors of Plasmodium falciparum proliferation (AID 504749); also: nearly all actives have a fitted effect of over 60% in size
Details in all cases: P. falciparum in erythrocytes, SYBR Green DNA, 72 h; series mostly up to 28.7 µM
CP191 = tested on: CP191
How it was run: (§1)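 P. falciparum-infected erythrocytes (0.3% parasitemia, 2.5% hematocrit final) were exposed to compounds for 72 h at 37 C in 5% CO2, then lysed with SYBR Green buffer overnight at room temperature; parasite DNA fluorescence was normalized to artemisinin and DMSO controls.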

CP237 = tested on: CP237
How it was run: as §1

CP247 = tested on: CP247
How it was run: as §1

CP250 = tested on: CP250
How it was run: as §1

CP256 = tested on: CP256
How it was run: as §1

CP265 = tested on: CP265
How it was run: as §1

CP266 = tested on: CP266
How it was run: as §1

CP268 = tested on: CP268
How it was run: as §1

CP269 = tested on: CP269
How it was run: as §1

CP305 = tested on: CP305
How it was run: as §1

CP325 = tested on: CP325
How it was run: as §1

DIV30 = tested on: DIV30
How it was run: as §1

ECU = tested on: ECU
How it was run: as §1

HB3 = tested on: HB3
How it was run: as §1

P94_40 = tested on: P94_40
How it was run: as §1

PAD = tested on: PAD
How it was run: as §1

PC26 = tested on: PC26
How it was run: as §1

PC49 = tested on: PC49
How it was run: as §1

SC27B = tested on: SC27B
How it was run: as §1

TAB113 = tested on: TAB113
How it was run: as §1

Measured: Potency

CC1(C)[C@@H]2CC[C@]1(C)[C@@H](OC(=O)CSC#N)C2
inactive: CP191 | CP237 | CP247 | CP250 | CP256 | CP265 | CP266 | CP268 | CP269 | CP305 | CP325 | DIV30 | ECU | HB3 | P94_40 | PAD | PC26 | PC49 | SC27B | TAB113

COc1cccc2c1C(=O)c1c(O)c3c(c(O)c1C2=O)C[C@](O)(C(=O)CO)C[C@@H]3O[C@H]1C[C@H](N)[C@@H](O)[C@H](C)O1
inactive: CP191 | CP237 | CP247 | CP250 | CP256 | CP265 | CP266 | CP268 | CP269 | CP305 | CP325 | DIV30 | ECU | HB3 | P94_40 | PAD | PC26 | PC49 | SC27B | TAB113

NS(=O)(=O)c1cc2c(cc1Cl)N[C@H](Cc1ccccc1)NS2(=O)=O
inactive: CP191 | CP237 | CP247 | CP250 | CP256 | CP265 | CP266 | CP268 | CP269 | CP305 | CP325 | DIV30 | ECU | HB3 | P94_40 | PAD | PC26 | PC49 | SC27B | TAB113
